# Screening data from PubChem.
# Most compounds without a hit are left out; they make up all but 9.2% or so of the library.
# SMN2 splice up = qHTS Assay for Enhancers of SMN2 Splice Variant Expression | HEK293 SMN2-luciferase splicing reporter, luminescence, 30-36 h | Potency, µM (titrated, usually from 46.1 µM), for the others: top-dose activity change, positive = activation, actives largely listed as activators | 210,000 compounds, 2.8% hits; note: % of control where 0% means no effect; nearly all actives have a fitted effect of over 55% in size
#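 qHTS luciferase splicing reporter: luminescence rises when SMN2 exon 7 is included in transfected HEK293 cells. Compound exposure lasted 30-36 h at 37C, with 4.5 mM final sodium butyrate as control, followed by a ONE-Glo read.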
# Rab9 prom act = qHTS Assay for Rab9 Promoter Activators. 320,000 compounds, 2.8% hits. Potency, µM (highest dose often 9.22 µM), inactives show top-dose activation, negative = inhibition, most hits filed as activators. AID 485297, 2010. Huh7 Rab9 promoter-luciferase reporter, luminescence, 24 h; note: % of control where 0% means no effect; nearly all actives have a fitted effect of over 60% in size
#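 Promoter activation is measured as luciferase luminescence in Huh7 cells stably transfected with a Rab9 promoter–luciferase construct, following 24 h compound exposure at 37 °C and 10 min reagent incubation at ambient temperature.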
# ELG1 genotox = qHTS screen for small molecules that induce genotoxicity in human embryonic kidney (HEK293T) cells expressing luciferase-tagged ELG1 | HEK293T ELG1-luciferase reporter, luminescence, 16 h | Potency, µM (top dose mostly 46 µM), without a hit: top-dose activity change, positive = activation, actives largely listed as activators | 330,000 compounds, 1.3% hits | AID 504466, 2011; note: % of control where 0% means no effect; nearly all actives have a fitted effect of over 60% in size
#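 HEK293T cells expressing luciferase-tagged ELG1 were exposed to compound or DMSO vehicle for 16 hr at 37 °C and 5% CO2. Luciferase activity was then measured with ONE-Glo after 30 min at room temperature.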
# NPC1 prom act = qHTS Assay for NPC1 Promoter Activators; Huh7 NPC1 promoter luciferase reporter, 24 h; Potency, µM (doses to about 9.22 µM), inactives show at the highest dose activation, most hits filed as activators; 320,000 compounds, 2.4% hits; note: % of control where 0% means no effect; nearly all actives have a fitted effect of over 60% in size
#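 Readout is luciferase luminescence, reflecting NPC1 promoter activation in stably transfected Huh7 cells after 24 h compound exposure at 37 °C in reduced-serum medium with 10% FBS.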
# FLuc modulator = qHTS profiling assay for firefly luciferase inhibitor/activator using purifed enzyme and Km concentrations of substrates (counterscreen for miR-21 project); AID 588342, 2011; Potency, µM (doses to about 57.5 µM), inactives show at the top dose activity change, negative = inhibition, actives largely listed as inhibitors; Luciferin 4-monooxygenase (Photinus pyralis), P08659; purified FLuc, Km substrates, luminescence inhibition; 360,000 compounds, 6.9% hits;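 note: plate controls were vehicle for no effect and reference inhibitor for full effect; nearly all actives have a fitted effect of over 55% in size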
# Target sequence (P08659 whole entry, looked up): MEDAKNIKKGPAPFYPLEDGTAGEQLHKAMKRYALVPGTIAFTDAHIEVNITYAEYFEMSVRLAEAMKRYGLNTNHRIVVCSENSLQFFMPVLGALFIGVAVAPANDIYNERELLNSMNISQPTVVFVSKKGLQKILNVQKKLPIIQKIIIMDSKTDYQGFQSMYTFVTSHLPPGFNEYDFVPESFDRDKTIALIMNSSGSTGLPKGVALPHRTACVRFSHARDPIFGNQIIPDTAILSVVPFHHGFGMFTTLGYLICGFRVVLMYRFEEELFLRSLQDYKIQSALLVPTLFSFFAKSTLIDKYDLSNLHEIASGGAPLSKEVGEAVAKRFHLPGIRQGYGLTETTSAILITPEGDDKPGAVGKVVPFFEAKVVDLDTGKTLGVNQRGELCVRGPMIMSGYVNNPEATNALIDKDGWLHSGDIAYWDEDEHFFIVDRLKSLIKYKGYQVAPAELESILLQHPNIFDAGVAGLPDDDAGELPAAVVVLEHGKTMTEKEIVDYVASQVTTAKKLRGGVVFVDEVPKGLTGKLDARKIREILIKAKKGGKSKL
#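 Purified P. pyralis luciferase, 10 nM final, with Km-level 10 uM D-luciferin and 10 uM ATP in 50 mM Tris acetate pH 7.5, 10 mM Mg acetate, 0.01% Tween-20, 0.05% BSA; 6-point qHTS titration about 60 µM downward; luminescence read.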
# ELG1 DNA repair = qHTS screen for small molecules that inhibit ELG1-dependent DNA repair in human embryonic kidney (HEK293T) cells expressing luciferase-tagged ELG1. Potency, µM (top dose mostly 46.1 µM), for the others: at the highest dose activity change, negative = inhibition, actives largely listed as inhibitors. 330,000 compounds, 2.3% hits. HEK293T ELG1-luciferase reporter, luminescence, 16 h; DNA damage induced by 5-fluorouridine. AID 504467, 2011; note: % is set by controls: 0 for no effect and ±100 for the full control effect; nearly all actives have a fitted effect of over 55% in size
#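 Overnight (16 hr) co-exposure of 2,000 cells/well to 5-fluorouridine and compound at 37 °C preceded detection. Luciferase was quantified via ONE-Glo luminescence; loss of signal denotes inhibition.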
# * marks the source's active call; other numbers are inactive results; u = inconclusive; x = not tested or not shown; [ ] = another dose, or the depositor's remark. Calls come from the whole dose curve; as a rule, active = well fitted curve in the direction sought with a large enough effect; inconclusive = small, poorly fitted or top-dose-only effect, or another doubt; inactive = no such curve, though single readings can be large; an effect the other way counts as inactive or inconclusive. Potency is the fitted concentration of half-maximal effect.
SMILES,SMN2 splice up,Rab9 prom act,ELG1 genotox,NPC1 prom act,FLuc modulator,ELG1 DNA repair
COC(=O)c1ccc2c(c1O)C(=O)c1ccccc1C2=O,-8%,14%,u,11%,8.5µM*,u
O=C(N/N=C/c1ccc(N2CCOCC2)cc1)c1ccc(O)cc1,x,15%,1%,12%,24µM*,u
Cc1cc(NC(=O)CSc2ccc(-c3ccc4c(c3)OCO4)nn2)no1,14%,24%,u,21%,12µM*,u
O=C(O)CN1C(=O)/C(=C\C(Br)=C\c2ccccc2)SC1=S,x,14%,u,8%,9.5µM*,u
COc1ccc(/C=N/Nc2ncnc3sc(C)c(C)c23)cc1,6%,-4%,5%,2%,19µM*,11%
O=C(COc1ccccc1Cl)N1CCc2ccccc2C1,x,28%,7%,15%,u,u
O=C(O)/C=C\C(=O)Nc1ccccn1,-12%[9.22 µM],x,x,x,x,x
O=C(Nc1ccc(Cl)cc1Cl)c1ccc2c(=O)n3c(nc2c1)CCC3,x,1.4µM*,u,1.8µM*,11µM*,u
COc1cc(NC(=O)N2CCC(CN3CCOCC3)CC2)cc(OC)c1OC,x,x,x,x,-2%,x
O=C1COc2ccc(S(=O)(=O)N3CCN(c4ccccc4)CC3)cc2N1,x,-1%,-2%,-2%,0%,0%
Cc1cc(C(=O)CSc2nnc3ccccn23)c(C)n1-c1ccccc1,-47%,u,u,u,0.19µM*,u
COc1ccccc1Nc1nc(NCCO)nc(N)c1[N+](=O)[O-],x,-9%,-5%,-6%,2%,-24%
CCCCn1c(N)c(N(Cc2ccccc2OC)C(=O)COc2ccccc2C#N)c(=O)[nH]c1=O,x,-7%,0%,0%,1%,6%
Cc1ccc(-c2cc3ncc4c(n3n2)-c2cc(F)ccc2OC4)cc1,7%,x,x,x,-8%,x
NC(=O)N/N=C/c1ccccc1OC(=O)c1ccccc1Br,-23%,-2%,-8%,-5%,27µM*,-1%
Cc1ccc2oc(C(=O)Nc3nonc3C)c(C)c2c1,x,3.2µM*,u,u,7.6µM*,u
CCOc1ccc(NC(=O)CSc2ncc(S(=O)(=O)c3ccc(F)c(C)c3)c(=O)[nH]2)cc1,-4%,x,x,x,u,x
CCN(CC)c1ccc(/C=N/NC(=O)c2ccc(Br)o2)cc1,11µM*,3.2µM*,u,2.2µM*,3µM*,u
Cc1ccc(S(=O)(=O)c2nc(-c3ccccc3)oc2SCC(=O)NC2CCCCC2)cc1,3%,x,x,x,0%,x
O=C(Nc1ccccc1C(=O)NC(Cc1ccccc1)C(=O)O)c1ccco1 (stereo unspecified),x,4%,1%,1%,-2%,4%
Cc1c(/C=N/O)c2ccccn2c1C=O,17%,1%,-1%,1%,1%,-21%
Cc1c(CCC(=O)N[C@@H](CCCNC(N)=O)C(=O)O)c(=O)oc2cc3oc4c(c3cc12)CCCC4,x,9%,7%,3%,15µM*,u
Cc1cccc(N2CCN(C(=O)c3ccncc3)CC2C)c1 (stereo unspecified),46%,4%,-5%,-4%,-1%[2.3 µM],u
COc1cc(C)ccc1OCCOc1c(Cl)cc(Cl)cc1Cl,x,8%,0%,-2%,u,14%
CC(C)c1nn2c(N)c(/C=C3\C=Nc4ccccc43)c(=O)nc2s1,x,-6%,4%,1%,u,-17%
SMILES,SMN2 splice up,Rab9 prom act,ELG1 genotox,NPC1 prom act,FLuc modulator,ELG1 DNA repair
O=C(O)c1ccc(S(=O)(=O)N2CCCC2)cc1,x,4%,-5%,0%,0%,-1%
CCn1c(SCC(=O)c2cccs2)nnc1-c1ccco1,-1%,21%,17%,17%,21µM*,u
O=C1OC(Nc2nccs2)c2ccccc21 (stereo unspecified),17%,-3%,0%,u,2%,1%
O=C(Nc1cccc([N+](=O)[O-])c1)ONC1=NCCCCC1,x,-3%,-1%,0%,15µM*,7%
O=C(O)c1ccccc1SCc1cn2cc(Cl)ccc2n1,u,3.2µM*,u,u,11µM*,u
O=C(c1ccccc1)c1ccc(N2CCCC2)cc1,25µM*,2.5µM*,3.7µM*,3.2µM*,6.7µM*,u
Cc1cccc(NC(=O)Nc2ccc3c(c2)N(C)C(=O)CS3)n1,4%,0%,u,14%,u,13%
Cc1ccc(Cn2c(C)c3cnn(CC(=O)NC4CCCC4)c(=O)c3c2C)cc1,x,1.3µM*,12%,u,u,u
CSCC[C@H](NC(=O)Cc1c(C)c2cc3c4c(oc3cc2oc1=O)CCCC4)C(=O)O,x,1%,2%,0%,11µM*,u
CC(C)(C)c1ccc(/C=N/OCC(=O)NCc2ccc(F)cc2)cc1,-12%,0%,-3%,-1%,30µM*,u
CCN(CC)c1ccc(NC(=O)CN(C)S(=O)(=O)c2cccc3nsnc23)c(C)c1,3%,x,x,x,-13%,x
O=C(NCCc1ccccc1)c1ccc(Br)o1,28%,4µM*,u,u,u,u
Cc1ccc2c(c1)C(c1ccc(F)cc1)N(C(=O)c1cccc(C(F)(F)F)c1)CC(=O)N2 (stereo unspecified),-13%,x,x,x,-5%,x
O=C1N(c2ccccc2C(F)(F)F)O[C@]1(c1ccccc1)C1CCCCC1,x,-8%,-3%,-10%,4%,u
O=C(Cc1ccsc1)Nc1ccc2c(c1)OCO2,x,u,13%,18%,u,u
O=C(COc1ccccc1[N+](=O)[O-])Nc1cc(-c2nc3cc(Cl)ccc3o2)ccc1Cl,10%,x,x,x,-3%,x
Cn1c(NNC(=O)c2ccc(C(C)(C)C)cc2)cc(=O)n(C)c1=O,13%,-1%,4%,-2%,-14%,10%
COc1cccc(NC(=O)Cn2nc(-c3ccncc3)ccc2=O)c1,x,x,x,x,-9%,x
Cc1c(Br)c(C(F)(F)F)nn1CC(=O)N(C)C1CCCCC1,x,6%,-2%,0%,0%,2%
O=C1CSC(c2ccccc2)N1Nc1nc(N2CCOCC2)nc(N2CCOCC2)n1 (stereo unspecified),x,-9%,-1%,-8%,-1%,6.5µM*
COc1ccccc1-c1nnc2n(CCc3ccccc3)c(=O)c3ccccc3n12,x,x,x,x,-7%,x
COc1ccc(NC(=O)CN(C)C(=O)c2sc3cc(Cl)ccc3c2Cl)cc1,x,-4%,6%,-4%,-2%,u
